Assay results published in PubChem BioAssay (NCI).
Compounds without any hit were thinned out: in the full panel of roughly 83,000, 20% have a hit.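 Single-dose data. Exposure time 48 hours. Values below 10 considered active.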 Values without a mark were called inactive. Activity calls are given as the source filed them.

Tests used:
Test in all cases: NCI-60 one-dose screen, 48 h (100 = growth as untreated, 0 = no growth, -100 = all killed)
Settings in all cases: 10 µM unless noted
[1] = tested on: SK-MEL-2 melanoma
[2] = tested on: EKVX NSCLC
[3] = tested on: SN12C renal
[4] = tested on: UO-31 renal
[5] = tested on: TK-10 renal
[6] = tested on: ACHN renal
[7] = tested on: CAKI-1 renal
[8] = tested on: A498 renal
[9] = tested on: CCRF-CEM leukemia
[10] = tested on: MOLT-4 leukemia

SMILES: O=C(Nc1cc(Cl)ccc1O)c1ccc(Nc2ccnc(C(F)(F)F)c2)cc1
- growth [1]: 41.4%
- growth [2]: 71.2%
- growth [3]: 35.6%
- growth [4]: 12.6%
- growth [5]: 79%
- growth [6]: 23.7%
- growth [7]: 58.7%
- growth [8]: 35.8%
- growth [9]: 2.44% (active)
- growth [10]: 19.2%

SMILES: COc1ccc2cc(C(=O)c3coc4ccc(O)cc34)ccc2c1
- growth [1]: 97%
- growth [2]: 103%
- growth [3]: 98.8%
- growth [4]: 68.4%
- growth [5]: 103%
- growth [6]: 107%
- growth [7]: 92.6%
- growth [8]: 105%
- growth [9]: 56.4%
- growth [10]: 81.1%

SMILES: CC(C)NC1CCC(Nc2ccnc3cc(Cl)ccc23)CC1 (stereo not given)
- growth [1]: 116%
- growth [2]: 97.1%
- growth [3]: 102%
- growth [4]: 68.8%
- growth [5]: 86.8%
- growth [6]: 96.8%
- growth [7]: 121%
- growth [8]: 89.2%
- growth [9]: -32.1% (active)
- growth [10]: 69.2%

SMILES: COC(=O)c1cc(-c2ccc(S(C)(=O)=O)cc2)[nH]c1N/N=C/c1c(Cl)cccc1Cl
- growth [1]: -18.8% (active)
- growth [2]: 42.2%
- growth [3]: 39.4%
- growth [4]: 22.5%
- growth [5]: 19.2%
- growth [6]: 53.7%
- growth [7]: 30.3%
- growth [8]: -22.5% (active)
- growth [9]: 1.59% (active)
- growth [10]: 6.05% (active)

SMILES: CCN(CC)CCOc1ccc(-c2c(-c3ccccc3)c(=O)oc3ccccc23)cc1
- growth [1]: 82.5%
- growth [2]: 94.6%
- growth [3]: 80.3%
- growth [4]: 61.5%
- growth [5]: 95.9%
- growth [6]: 100%
- growth [7]: 97.5%
- growth [8]: 72%
- growth [9]: 95.7%
- growth [10]: 80.7%

SMILES: Cc1cc2c([nH]1)CSc1cc(S(=O)(=O)c3ccccc3)c(=O)[nH]c1-2
- growth [1]: 30.5% [100 µM]
- growth [2]: 21.1% [100 µM]
- growth [3]: 23.8% [100 µM]
- growth [4]: 35.4% [100 µM]
- growth [5]: 26.5% [100 µM]
- growth [6]: 23.5% [100 µM]
- growth [7]: 6.96% [100 µM] (active)
- growth [8]: 51.7% [100 µM]
- growth [9]: 19.3% [100 µM]
- growth [10]: 32.7% [100 µM]

SMILES: COc1ccc(C2c3sc4c(F)cccc4c3Oc3nc[nH]c(=O)c32)cc1 (stereo not given)
- growth [1]: 97.8%
- growth [2]: 71.2%
- growth [3]: 77.8%
- growth [4]: 47.6%
- growth [5]: 110%
- growth [6]: 72.7%
- growth [7]: 76.6%
- growth [8]: 95%
- growth [9]: 85.3%
- growth [10]: 84.2%

SMILES: O=[N+]([O-])c1ccc(S(=O)(=O)N2CCN(C3=NS(=O)(=O)c4ccccc4N3c3ccccc3)CC2)cc1
- growth [1]: 61.6%
- growth [2]: 102%
- growth [3]: 114%
- growth [4]: 76.8%
- growth [5]: 118%
- growth [6]: 99.3%
- growth [7]: 84.6%
- growth [8]: 105%
- growth [9]: 125%
- growth [10]: 94.9%

SMILES: O=C(CCCCC1CCSS1)Nc1ncnc2n[nH]c(-c3ccc(Oc4ccccc4)cc3)c12 (stereo not given)
- growth [1]: 43.6%
- growth [2]: 80.5%
- growth [3]: 106%
- growth [4]: 73.2%
- growth [5]: 109%
- growth [6]: 88.3%
- growth [7]: 97.1%
- growth [8]: 123%
- growth [9]: 13.7%
- growth [10]: -31.3% (active)

SMILES: CCOc1ccc(NC(=O)CSc2oc(-c3ccccc3)nc2S(=O)(=O)c2ccc(F)cc2)cc1
- growth [1]: 81.4%
- growth [2]: 82.7%
- growth [3]: 89.4%
- growth [4]: 94.5%
- growth [5]: 83%
- growth [6]: 73.7%
- growth [7]: 82.8%
- growth [8]: 63.7%
- growth [9]: 79.8%
- growth [10]: 63.9%

SMILES: CCSc1nc(NC)c2cc(-c3ccc(C(F)(F)F)cc3)ccc2n1
- growth [1]: 98.2%
- growth [2]: 96.6%
- growth [3]: 95.1%
- growth [4]: 92.2%
- growth [5]: 121%
- growth [6]: 97.6%
- growth [7]: 96.3%
- growth [8]: 112%
- growth [9]: 95.6%
- growth [10]: 93.4%

SMILES: CCOC(=O)/C=C1\S/C(=N\Nc2cc(=O)[nH]c3ccc(Cl)cc23)N(c2ccccc2)C1=O
- growth [1]: 105%
- growth [2]: 100%
- growth [3]: 93.1%
- growth [4]: 75.2%
- growth [5]: 107%
- growth [6]: 91.6%
- growth [7]: 83.3%
- growth [8]: 115%
- growth [9]: 3.19% (active)
- growth [10]: 21%

SMILES: COC1C[C@H](O[C@@H]2C[C@H](O[C@@H]3C[C@H](O[C@@H]4C(=O)c5c(cc6cc(O[C@H]7C[C@@H](O[C@H]8C[C@@H](O)[C@H](O)C(C)O8)[C@H](O)C(C)O7)c(C)c(O)c6c5O)C[C@H]4C(OC)C(=O)[C@@H](O)[C@@H](C)O)OC(C)[C@H]3O)OC(C)[C@@H]2O)OC(C)[C@@H]1O (stereo not given in full)
- growth [1]: -61.7% (active)
- growth [2]: 7.01% (active)
- growth [3]: 2.57% (active)
- growth [4]: 5.02% (active)
- growth [5]: 1.34% (active)
- growth [6]: 6.35% (active)
- growth [7]: 28.6%
- growth [8]: -44.5% (active)
- growth [9]: 6.53% (active)
- growth [10]: 5.23% (active)
